Rows were chosen to be rich in hits. Some 2.6% of all compounds tested hit in one or more screens of this group.
PfM18AAP inh-1: PfM18AAP enzyme inhibition; recombinant PfM18AAP, H-Glu-NHMec fluorogenic cleavage; inhibition, % at 7.35 µM; actives 1.2% (n = 290,000);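 active = inhibition above the campaign mean inhibition over all tested compounds plus 3 SD, cut at about 28% in these data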
ABHD5 PLIN5 PPI: inhibitors of human ABHD5-perilipin-5 interaction. Q00G26+Q8WTS1. Split G. princeps luciferase complementation, luminescence, 4 h. inhibition, % at 4 µM. actives 0.78% (n = 360,000). AID 602281;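 active = inhibition above the mean inhibition across every tested compound plus 3 SD, cut at about 22% in these data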
Rce1 inh: yeast Ras-converting enzyme inhibition. Q03530. yeast membranes, quenched prenylated peptide cleavage fluorescence. calls only. actives 0.27% (n = 290,000);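 active = fall in fluorescence gain of 50% or more versus controls, with final raw signal at or below 3038400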
Target sequence (Q03530 whole entry, looked up): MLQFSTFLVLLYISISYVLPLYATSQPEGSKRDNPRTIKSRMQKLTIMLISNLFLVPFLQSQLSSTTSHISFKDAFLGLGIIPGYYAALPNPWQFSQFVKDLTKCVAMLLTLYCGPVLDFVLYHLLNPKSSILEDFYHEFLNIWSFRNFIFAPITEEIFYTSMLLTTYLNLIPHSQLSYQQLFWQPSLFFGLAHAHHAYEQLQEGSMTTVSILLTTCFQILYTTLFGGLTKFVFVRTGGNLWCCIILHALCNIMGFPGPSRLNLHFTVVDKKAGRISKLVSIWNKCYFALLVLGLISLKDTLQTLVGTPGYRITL
Granule exo inh: lytic granule exocytosis inhibition | TALL-104 LAMP-1 surface exposure, flow cytometry; cells stimulated with thapsigargin and PMA | inhibition, % at 10 µM | actives 0.66% (n = 360,000);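 active = inhibition above about 55%, limit read from the data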
Platelet DG rel: platelet dense granule release activity. human platelet-rich plasma, SFLLRN dense granule ATP release, luminescence. inhibition, %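 (compounds screened at 7.5 µM in platelet-rich plasma)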. actives 0.22% (n = 300,000). AID 1663;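 active = mean replicate score, as percent of positive control, at or above 50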
PfM18AAP inh-2: confirmation of Plasmodium falciparum M18 aspartyl aminopeptidase inhibitors; shares compounds with PfM18AAP inh-1; recombinant PfM18AAP, H-Glu-NHMec fluorogenic cleavage; inhibition, % at 7.35 µM; actives 28% (n = 2,400);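 active = mean inhibition over replicate wells above the hit cutoff set for the earlier primary screen, cut at about 29% in these data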
CTSL1 counter: Cathepsin L (human) inhibition, confirmation. shares compounds with PfM18AAP inh-1. purified cathepsin L1, Z-Leu-Arg-MCA fluorescence. inhibition, % at 5.96 µM. 2,400 tested, under 10 active. AID 2178;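 active = average inhibition across replicates above the hit cutoff set in the earlier primary screen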
Target sequence (P07711 whole entry, looked up): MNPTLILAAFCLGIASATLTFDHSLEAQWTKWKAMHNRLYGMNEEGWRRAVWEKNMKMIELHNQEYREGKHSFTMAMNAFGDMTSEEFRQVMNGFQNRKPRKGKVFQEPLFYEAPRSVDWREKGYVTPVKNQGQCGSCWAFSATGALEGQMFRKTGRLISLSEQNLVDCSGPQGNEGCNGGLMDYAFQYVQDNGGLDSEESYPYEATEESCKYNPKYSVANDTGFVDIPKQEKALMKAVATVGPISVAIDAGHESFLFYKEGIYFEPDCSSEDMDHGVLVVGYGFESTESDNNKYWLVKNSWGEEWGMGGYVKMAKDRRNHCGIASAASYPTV
Of the large screens only hits and unclear results are named; the others gave an inactive call (follow-up assays come after a bar, where shown).

Cc1c(NC(=O)CN2CCN(c3ccc(O)cc3)CC2)c(=O)n(-c2ccccc2)n1C	PfM18AAP inh-1 39 | PfM18AAP inh-2 inactive | CTSL1 counter inactive
CCOc1ccc(CSCCNC(=S)Nc2ccccc2)cc1	none
CCN(CC)CCCNC(=O)c1cc2c(-c3ccc(Cl)cc3)nn(C)c2s1	Rce1 inh inconclusive
COc1cccc(/C=N/Nc2nnc(C)n2N)c1OCc1ccccc1Cl	PfM18AAP inh-1 41 | PfM18AAP inh-2 inactive | CTSL1 counter inactive
COC(=O)c1ccccc1NC(=O)CC#N	none
CC(C)(C)NC(=O)CN1CCC(O)(c2ccccc2)CC1	none
COC(=O)c1ccc(Oc2ccc(S(=O)(=O)N3CCCCC3)cc2N)cc1	none
COc1ccc(-n2c(=S)[nH]c3[nH]ncc3c2=O)cc1	PfM18AAP inh-1 46 | PfM18AAP inh-2 inactive | CTSL1 counter inactive
O=C(CSc1nnc(CN2CCOCC2)n1-c1ccccc1)Nc1ccc(Cl)cc1	none
O=C(CN1C(=O)S/C(=C\c2ccc(F)cc2)C1=O)NCCCn1ccnc1	none
N#Cc1c(N)sc2c1CCCCCC2	PfM18AAP inh-1 43 | PfM18AAP inh-2 inactive | CTSL1 counter inactive
C=CCn1c(-c2sc3nc(C)cc(C)c3c2N)n[nH]c1=S	PfM18AAP inh-1 43.1 | PfM18AAP inh-2 inactive | CTSL1 counter inactive
CCn1nc2cc(C(=O)NCCc3cccs3)ccc2c1OC	none
CCC/C(=N/NC(=O)c1nnn(-c2nonc2N)c1CN1CCCCC1)c1ccccc1	none (no result: PfM18AAP inh-1)
CCOC(=O)c1ccc(N=c2sc(C(=O)OC)cc(=O)n2Cc2ccco2)cc1	none
COc1ccc(-n2cc(-c3ccccc3)[nH]c2=S)cc1	PfM18AAP inh-1 44.1 | PfM18AAP inh-2 32.8 | CTSL1 counter inactive
CC(C)c1ccc(NC(=O)NCc2ccc3c(c2)OCO3)cc1	none
COC(=O)c1cccc(C(=O)N2CCCC(C(=O)c3cccc(OC(C)C)c3)C2)c1 (stereo not given)	none
BrC(=C\c1ccccc1)/C=N/Nc1ccc2nncn2n1	PfM18AAP inh-1 32 | PfM18AAP inh-2 inactive | CTSL1 counter inactive
COC(=O)[C@@]1(Cc2ccc(F)cc2)[C@H]2c3cc(C(=O)N4CCCC4)n(CCc4ccc(O)c(O)c4)c3C[C@H]2CN1C(=O)c1ccccc1	PfM18AAP inh-1 75 (no result: ABHD5 PLIN5 PPI, Granule exo inh) | PfM18AAP inh-2 49 | CTSL1 counter inactive
O=c1cc(-c2ccc(O)c(O)c2)oc2cc(O)c(C3OC(CO)C(O)C(O)C3O)c(O)c12 (stereo not given)	PfM18AAP inh-1 68.4 (no result: Rce1 inh) | PfM18AAP inh-2 33.9 | CTSL1 counter inactive
CCOC(=O)c1ccc2c(c1)n(CC)c(/C=C/N(C)c1ccccc1)[n+]2CC	none
O=S1(=O)N=C(Nc2nncs2)c2ccccc21	PfM18AAP inh-1 41 | PfM18AAP inh-2 51 | CTSL1 counter inactive
COc1ccc2ccccc2c1C1CC(=O)N2CN(C3CCCCC3)CSC2=C1C#N (stereo not given)	none
CSc1nc2nc3c(cn2n1)C(=O)CC(c1ccccc1)C3 (stereo not given)	PfM18AAP inh-1 34.2 | PfM18AAP inh-2 inactive | CTSL1 counter inactive
CCNC(=S)NNC(=O)c1cc(-c2cccc(OC)c2)nc2ccccc12	none
Cc1ccc(-c2n[nH]c(=S)n2/N=C/c2ccc(C(=O)O)cc2)cc1	PfM18AAP inh-1 36.4 | PfM18AAP inh-2 inactive | CTSL1 counter inactive
Cc1ccc(NC(=O)COc2cccc(-n3cnnn3)c2)cc1[N+](=O)[O-]	none
Cc1ccc(CN(C)CCc2ccccn2)cc1	none
O=C(CN1CC(=O)Oc2ccccc21)NCc1ccco1	PfM18AAP inh-1 33.3 | PfM18AAP inh-2 inactive | CTSL1 counter inactive
COCCN(C(=O)COC(=O)CCc1ccc(OC)cc1)c1c(N)n(Cc2ccccc2)c(=O)[nH]c1=O	none (no result: PfM18AAP inh-1)
O=C(CSc1nc2ccccc2c(=O)[nH]1)c1ccc(O)c(O)c1	PfM18AAP inh-1 65.1 | PfM18AAP inh-2 68.0 | CTSL1 counter inactive
O=C(O)Cc1cn(-c2ccccc2)nc1-c1ccccc1	none
CCN(CC)S(=O)(=O)c1ccc(Cl)c(NC(=O)COC(=O)c2cc(-c3ccccc3Cl)nc3ccccc23)c1	none
Cc1cc(C)c(-n2c(SCCS(=O)(=O)c3ccc(F)cc3)n[nH]c2=O)c(C)c1	PfM18AAP inh-1 41 | PfM18AAP inh-2 inactive | CTSL1 counter inactive
N#CC[C@H](Cc1ccccc1)N1CCN(Cc2ccccc2)CCC1=O	none
O=[N+]([O-])c1cc2c(cc1/C=N/NS(=O)(=O)c1ccc(Br)cc1)OCO2	PfM18AAP inh-1 50 | PfM18AAP inh-2 inactive | CTSL1 counter inactive
Cn1c(SCC(=O)Nc2cccnc2)nnc1-c1ccccc1F	none
O=C(CNC(=O)c1ccccc1)NCC(=O)OCC(=O)c1ccc([N+](=O)[O-])cc1	PfM18AAP inh-1 40 | PfM18AAP inh-2 inactive | CTSL1 counter inactive
CC(C)(C)C1CCC(=NNc2ncc(C(F)(F)F)cc2Cl)CC1 (stereo not given)	PfM18AAP inh-1 33 | PfM18AAP inh-2 inactive | CTSL1 counter inactive
O=C(CNC(=O)c1ccc(Br)cc1)NCC(=O)OCC(=O)c1ccc([N+](=O)[O-])cc1	PfM18AAP inh-1 38 | PfM18AAP inh-2 inactive | CTSL1 counter inactive
COC(=O)c1ccc(CN2C(=O)C(C)ON=C2c2ncccc2C)o1 (stereo not given)	none (no result: PfM18AAP inh-1, Rce1 inh, Platelet DG rel)
Cc1sc2ccccc2[n+]1CC(=O)c1ccccc1	PfM18AAP inh-1 52.1 | PfM18AAP inh-2 inactive | CTSL1 counter inactive
CC(C)(C)c1cc[n+](-c2[nH]c(=O)sc2/C=N/NC([S-])=Nc2ccccc2)cc1	PfM18AAP inh-1 35.0 | PfM18AAP inh-2 inactive | CTSL1 counter inactive
CCOc1ccc(/C=C2/Sc3ccc(C(=O)N4CCOCC4)cc3N(C)C2=O)cc1OC	none
C=C(C)c1cccc(C(C)(C)NC(=O)NNC(=O)c2ccccc2O)c1	PfM18AAP inh-1 39.8 | PfM18AAP inh-2 inactive | CTSL1 counter inactive
CN1CCN(C(=S)NC(=O)c2ccc(Br)cc2)CC1	none
CN(C)c1ccc2nc3ccc(=[N+](C)C)cc-3sc2c1	none
N#CC1=C(N)Oc2n[nH]c(-c3cccnc3)c2C1c1ccc([N+](=O)[O-])o1 (stereo not given)	PfM18AAP inh-1 33.1 | PfM18AAP inh-2 inactive | CTSL1 counter inactive
CC(C)(C)OC(=O)C[C@@H]1C/C=C\C[C@@H](CC(=O)N(CCO)Cc2ccccc2)C(=O)NCCOC1=O	none (no result: PfM18AAP inh-1, Rce1 inh, Platelet DG rel)
COc1ccc2nc(C)cc(N3CCOCC3)c2c1	none
Nn1cnnc1N/N=C/c1ccc(F)cc1	PfM18AAP inh-1 42 | PfM18AAP inh-2 inactive | CTSL1 counter inactive
O=C(O)Cc1ccc2ocnc2c1	PfM18AAP inh-1 45 | PfM18AAP inh-2 inactive | CTSL1 counter inactive
O=C(Nc1sc2c(c1C(=O)c1ccccc1)CCCC2)c1cccnc1	none
CCOC(=O)C1=C(C)OC(=CC=Cc2ccccc2)C1=O	none (no result: PfM18AAP inh-1, Rce1 inh, Platelet DG rel)
CCN1CCN(Cc2c(O)ccc3c2O/C(=C\c2ccccc2)C3=O)CC1	none
